# From PubChem BioAssay (EPA / NIEHS)
# Values joined by “and” are separate entries in the source; they are usually repeats but may differ in a detail not shown here. Identical values can stand only once. Results filed as inconclusive are left out. Some structures have more than one record in an assay (separate samples or runs), and their calls can disagree. Active and inactive are the calls of the source. Rule for the calls, unless noted: active = hit-call score of the fitted dose curve at least 0.9, where 1 is the maximum; inconclusive = response in the unintended direction; inactive = score below 0.9.
# Tests used:
# [1] = target: human Peroxisome Proliferator-activated Receptor delta (PPARd), PPARD (gene 5467) (UniProt Q03181); assay: ATG_PPARd_TRANS: Attagene TRANS-FACTORIAL HepG2 Assay for human Peroxisome Proliferator-activated Receptor delta (PPARd) (AID 2283002)
# Procedure, shortened: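 Fluorescence from capillary electrophoresis of labelled RT-PCR reporter fragments gives the signal; DMSO sets baseline. Cells: HepG2 transiently carrying GAL4-UAS reporter units plus chimeric nuclear receptor-Gal4 proteins, exposed to chemicals for 24 h.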
# [2] = read-out: Intercellular Adhesion Molecule 1 (ICAM1), ICAM1 (gene 3383); assay: BSK_3C_ICAM1: BioMAP Diversity Plus: 3C Assay for Intercellular Adhesion Molecule 1 (ICAM1) Biomarker Activity (AID 2283003; active = hit-call score of the fitted dose curve at least 0.9, where 1 is the maximum; inactive = score below 0.9); settings: primary human endothelial cells (HUVEC); actives raise or lower the signal
# Procedure, shortened: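 Human vascular endothelial primary cells, 3C conditions, 24 h treatment. ICAM-1 by ELISA.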
# [3] = target: Retinoic acid receptor alpha (Homo sapiens) (UniProt P10276); assay: ATG_RARa_TRANS: Attagene TRANS-FACTORIAL HepG2 Assay for human Retinoic Acid Receptor alpha (RARa) (AID 2283005)
# Procedure, shortened: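 HepG2 transiently transfected with multiplex GAL4-UAS reporter units including a human RARa–GAL4 chimera; 24 h compound exposure. Reporter mRNA quantified by RT-PCR, 6-FAM labeling and capillary electrophoresis; gain of signal versus DMSO.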
# [4] = target: Nuclear receptor subfamily 1 group I member 2 (Homo sapiens) (UniProt O75469); assay: ATG_PXR_TRANS: Attagene TRANS-FACTORIAL HepG2 Assay for human Pregnane X Receptor (PXR) (AID 2283008)
# Procedure, shortened: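 HepG2 cells transiently transfected with multiple reporter units, here a PXR-GAL4 chimera driving a GAL4-UAS reporter; 24 h compound exposure. Reporter mRNA measured by RT-PCR, FAM labelling and capillary electrophoresis; gain of signal fitted against DMSO baseline.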
# [5] = target: human Retinoic Acid Receptor gamma (RARg), RARG (gene 5916) (UniProt P13631); assay: ATG_RARg_TRANS: Attagene TRANS-FACTORIAL HepG2 Assay for human Retinoic Acid Receptor gamma (RARg) (AID 2283009)
# Procedure, shortened: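 HepG2, RARg-GAL4 TRANS system, 24 h exposure; reporter mRNA by RT-PCR + CE fluorescence; increase over DMSO.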
# [6] = target: Retinoic acid receptor RXR-alpha (Homo sapiens) (UniProt P19793); assay: ATG_RXRa_TRANS: Attagene TRANS-FACTORIAL HepG2 Assay for human Retinoid X Receptor alpha (RXRa) (AID 2283012)
# Procedure, shortened: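 Cells (HepG2) carried transiently transfected GAL4-responsive reporter units. Following a 24 h chemical incubation, reporter mRNA induction was read via RT-PCR fragment analysis; DMSO served as negative control and baseline.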
# [7] = target: human Retinoid X Receptor beta (RXRb), RXRB (gene 6257) (UniProt P28702); assay: ATG_RXRb_TRANS: Attagene TRANS-FACTORIAL HepG2 Assay for human Retinoid X Receptor beta (RXRb) (AID 2283013)
# Procedure, shortened: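 Multiplexed TRANS reporter assay in HepG2; 24 h dosing; reporter mRNA by RT-PCR/CE fluorescence; gain-of-signal relative to DMSO.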
# [8] = target: human Thyroid Receptor alpha (THRa1), THRA (gene 7067) (UniProt P10827); assay: ATG_THRa1_TRANS: Attagene TRANS-FACTORIAL HepG2 Assay for human Thyroid Receptor alpha (THRa1) (AID 2283014)
# Procedure, shortened: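 Transient HepG2 transfection, NR-Gal4 chimera driving GAL4-UAS reporters; 24 h compound exposure; total RNA, oligo(dT) RT, PCR, fluorescent primer extension, capillary electrophoresis. Upward direction vs DMSO control.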
# [9] = read-out: E-selectin (Homo sapiens) (UniProt P16581); assay: BSK_3C_Eselectin: BioMAP Diversity Plus: 3C Assay for Eselectin Biomarker Activity (AID 2283015; active = hit-call score of the fitted dose curve at least 0.9, where 1 is the maximum; inactive = score below 0.9;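 for outcome: cell surface E-selectin protein quantified by ELISA 24 h after dosing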); settings: primary human endothelial cells (HUVEC); actives raise or lower the signal
# Procedure, shortened: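 HUVEC, 3C stimulation; compound exposure 24 h; E-selectin by ELISA; gain- or loss-of-signal fitted bidirectionally vs DMSO baseline.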
# [10] = read-out: Interleukin-1 alpha (IL1a), IL1A (gene 3552); assay: BSK_BE3C_IL1a: BioMAP Diversity Plus: BE3C Assay for Interleukin-1 alpha (IL1a) Biomarker Activity (AID 2283016; active = hit-call score of the fitted dose curve at least 0.9, where 1 is the maximum; inactive = score below 0.9); settings: primary human bronchial epithelial cells; actives raise or lower the signal
# Procedure, shortened: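 Cultures of primary human bronchial epithelial cells receive test chemical. After 24 h, IL-1a is quantified by ELISA, while parallel wells are fixed in TCA and SRB-stained for total protein. Changes in either direction are fitted relative to DMSO.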
# [11] = read-out: Monocyte Chemoattractant Protein-1 (MCP1), CCL2 (gene 6347); assay: BSK_3C_MCP1: BioMAP Diversity Plus: 3C Assay for Monocyte Chemoattractant Protein-1 (MCP1) Biomarker Activity (AID 2283017; active = hit-call score of the fitted dose curve at least 0.9, where 1 is the maximum; inactive = score below 0.9); settings: primary human endothelial cells (HUVEC); actives raise or lower the signal
# Procedure, shortened: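 HUVEC, 3C system; 24 h chemical exposure; MCP-1 by ELISA; bidirectional curve fit vs DMSO baseline.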
# [12] = read-out: Human Leukocyte Antigen - DR isotype (HLADR), HLA-DRA (gene 3122); assay: BSK_3C_HLADR: BioMAP Diversity Plus: 3C Assay for Human Leukocyte Antigen - DR isotype (HLADR) Biomarker Activity (AID 2283019; active = hit-call score of the fitted dose curve at least 0.9, where 1 is the maximum; inactive = score below 0.9;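 for outcome: ELISA of cell-surface HLA-DR on HUVEC 24 h after dosing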); settings: primary human endothelial cells (HUVEC); actives raise or lower the signal
# Procedure, shortened: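 HUVEC, 3C stimulation, 24 h post-dose; HLA-DR by ELISA; bidirectional curve fit vs DMSO baseline; gain or loss of signal scored.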
# [13] = read-out: Interleukin-8 (IL8), CXCL8 (gene 3576); assay: BSK_3C_IL8: BioMAP Diversity Plus: 3C Assay for Interleukin-8 (IL8) Biomarker Activity (AID 2283020; active = hit-call score of the fitted dose curve at least 0.9, where 1 is the maximum; inactive = score below 0.9); settings: primary human endothelial cells (HUVEC); actives raise or lower the signal
# Procedure, shortened: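 Human vascular endothelial cells (umbilical vein) in the 3C system; IL-8 level detected by ELISA at 24 h post-dose, with DMSO as baseline.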
# [14] = read-out: Monokine induced gamma interferon (MIG), CXCL9 (gene 4283); assay: BSK_3C_MIG: BioMAP Diversity Plus: 3C Assay for Monokine induced gamma interferon (MIG) Biomarker Activity (AID 2283021; active = hit-call score of the fitted dose curve at least 0.9, where 1 is the maximum; inactive = score below 0.9;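 for AC50: MIG protein level measured by immunoassay in the treated endothelial cultures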); settings: primary human endothelial cells (HUVEC); actives raise or lower the signal
# Procedure, shortened: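 After 24 h of treatment, human umbilical vein endothelial cultures (3C system) had their MIG biomarker level determined by ELISA, with DMSO serving as negative control.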
# [15] = target: human RAR-related Orphan Receptor beta (RORb), RORB (gene 6096) (UniProt Q92753); assay: ATG_RORb_TRANS: Attagene TRANS-FACTORIAL HepG2 Assay for human RAR-related Orphan Receptor beta (RORb) (AID 2283010)
# Procedure, shortened: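 In this TRANS-format test, human HepG2 cells express chimeric NR-Gal4 fusion proteins driving GAL4-UAS reporters. After 24 h dosing, reporter transcripts are measured by fluorescent RT-PCR/capillary electrophoresis, with DMSO as negative control.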
# [16] = target: human RAR-related Orphan Receptor gamma (RORg), RORC (gene 6097) (UniProt P51449); assay: ATG_RORg_TRANS: Attagene TRANS-FACTORIAL HepG2 Assay for human RAR-related Orphan Receptor gamma (RORg) (AID 2283011)
# Procedure, shortened: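 Transient MRTU transfection of HepG2 (TRANS format, exogenous NR-Gal4 chimera). 24 h dosing. Total RNA → oligo(dT) RT → PCR → 6-FAM labelling → HpaI cut → CE. Gain vs DMSO.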
# [17] = target: human Vitamin D Receptor (VDR), VDR (gene 7421) (UniProt P11473); assay: ATG_VDR_TRANS: Attagene TRANS-FACTORIAL HepG2 Assay for human Vitamin D Receptor (VDR) (AID 2283022)
# Procedure, shortened: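 RT-PCR/capillary electrophoresis read-out of reporter mRNA induction in transiently transfected HepG2; 24 h dosing; chimeric NR-Gal4 (TRANS format); gain-of-signal fit against DMSO baseline.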
# [18] = target: Peroxisome proliferator-activated receptor gamma (Homo sapiens) (UniProt P37231); assay: ATG_PPARg_TRANS: Attagene TRANS-FACTORIAL HepG2 Assay for human Peroxisome Proliferator-activated Receptor-gamma (PPARg) (AID 2283007)
# Procedure, shortened: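 Twenty-four hours after chemical dosing of transiently transfected HepG2 cells, isolated RNA was converted to cDNA, reporter sequences amplified and 6-FAM-labelled, then HpaI-digested and analysed by capillary electrophoresis. Signal increase against DMSO was fitted.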
# [19] = BSK_3C_Proliferation: Cell Proliferation Assessment in the BioMAP Diversity Plus: 3C Assay (AID 2283006; active = hit-call score of the fitted dose curve at least 0.9, where 1 is the maximum; inactive = score below 0.9;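 note: potency may reflect either rise or fall in cell number versus DMSO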); settings: primary human endothelial cells (HUVEC)
# Procedure, shortened: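 Proliferation of human vascular endothelial primary cells after 48 h dosing, quantified as SRB-stained protein at 560 nm relative to DMSO.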
# [20] = read-out: Monocyte Chemoattractant Protein-1 (MCP1), CCL2 (gene 6347); assay: BSK_4H_MCP1: BioMAP Diversity Plus: 4H Assay for Monocyte Chemoattractant Protein-1 (MCP1) Biomarker Activity (AID 2283018; active = hit-call score of the fitted dose curve at least 0.9, where 1 is the maximum; inactive = score below 0.9); settings: primary human endothelial cells (HUVEC); actives raise or lower the signal
# Procedure, shortened: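 Readout: MCP-1 ELISA on compound-treated HUVEC, sampled 24 h post-dosing. Baseline and negative control DMSO; bidirectional fit. Overt toxicity checked alongside by sulforhodamine B protein staining at time of biomarker measurement.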
# human Peroxisome Proliferator-activated Receptor delta (PPARd), PPARD (gene 5467), sequence (Q03181 whole entry, looked up, the tested form may be a part): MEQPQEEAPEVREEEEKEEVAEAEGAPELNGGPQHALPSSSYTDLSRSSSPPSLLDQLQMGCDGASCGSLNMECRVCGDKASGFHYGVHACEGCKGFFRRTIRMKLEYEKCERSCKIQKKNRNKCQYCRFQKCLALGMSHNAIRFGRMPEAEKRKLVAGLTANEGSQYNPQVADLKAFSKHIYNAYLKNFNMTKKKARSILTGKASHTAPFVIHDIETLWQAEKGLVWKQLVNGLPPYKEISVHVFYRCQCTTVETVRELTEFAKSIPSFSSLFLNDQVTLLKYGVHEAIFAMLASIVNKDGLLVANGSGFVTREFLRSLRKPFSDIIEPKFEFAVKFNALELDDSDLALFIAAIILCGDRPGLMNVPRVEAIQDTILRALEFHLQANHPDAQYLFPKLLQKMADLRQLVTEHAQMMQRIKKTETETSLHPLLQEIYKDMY
# human RAR-related Orphan Receptor beta (RORb), RORB (gene 6096), sequence (Q92753 whole entry, looked up, the tested form may be a part): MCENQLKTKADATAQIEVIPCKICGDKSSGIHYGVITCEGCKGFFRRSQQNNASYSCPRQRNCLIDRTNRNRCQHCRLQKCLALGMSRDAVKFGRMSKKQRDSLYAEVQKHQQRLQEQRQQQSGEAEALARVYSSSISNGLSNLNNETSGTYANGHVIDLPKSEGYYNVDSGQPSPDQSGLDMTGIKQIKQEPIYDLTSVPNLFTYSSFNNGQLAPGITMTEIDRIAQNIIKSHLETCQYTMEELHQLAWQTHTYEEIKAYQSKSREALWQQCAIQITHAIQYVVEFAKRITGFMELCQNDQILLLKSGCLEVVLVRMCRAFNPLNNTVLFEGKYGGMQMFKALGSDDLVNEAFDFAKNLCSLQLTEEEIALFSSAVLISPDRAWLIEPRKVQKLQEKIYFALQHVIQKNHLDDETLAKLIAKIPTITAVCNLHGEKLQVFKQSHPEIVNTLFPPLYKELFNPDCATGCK
# human Retinoid X Receptor beta (RXRb), RXRB (gene 6257), sequence (P28702 whole entry, looked up): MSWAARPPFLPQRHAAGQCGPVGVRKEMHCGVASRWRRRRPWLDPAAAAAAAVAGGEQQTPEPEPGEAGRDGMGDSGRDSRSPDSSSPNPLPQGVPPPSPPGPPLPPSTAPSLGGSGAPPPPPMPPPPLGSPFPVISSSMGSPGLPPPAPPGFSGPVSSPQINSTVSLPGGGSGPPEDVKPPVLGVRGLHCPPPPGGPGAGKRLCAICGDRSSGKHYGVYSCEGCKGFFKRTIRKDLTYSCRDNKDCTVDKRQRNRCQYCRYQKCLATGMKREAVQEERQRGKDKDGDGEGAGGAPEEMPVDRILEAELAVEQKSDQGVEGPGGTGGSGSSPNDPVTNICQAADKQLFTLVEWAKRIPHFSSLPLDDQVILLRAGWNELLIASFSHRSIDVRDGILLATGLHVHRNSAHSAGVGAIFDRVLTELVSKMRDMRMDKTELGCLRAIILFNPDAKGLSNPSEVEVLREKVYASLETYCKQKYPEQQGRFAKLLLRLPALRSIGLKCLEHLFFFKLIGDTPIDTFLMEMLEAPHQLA
# Peroxisome proliferator-activated receptor gamma (Homo sapiens), sequence (P37231 whole entry, looked up): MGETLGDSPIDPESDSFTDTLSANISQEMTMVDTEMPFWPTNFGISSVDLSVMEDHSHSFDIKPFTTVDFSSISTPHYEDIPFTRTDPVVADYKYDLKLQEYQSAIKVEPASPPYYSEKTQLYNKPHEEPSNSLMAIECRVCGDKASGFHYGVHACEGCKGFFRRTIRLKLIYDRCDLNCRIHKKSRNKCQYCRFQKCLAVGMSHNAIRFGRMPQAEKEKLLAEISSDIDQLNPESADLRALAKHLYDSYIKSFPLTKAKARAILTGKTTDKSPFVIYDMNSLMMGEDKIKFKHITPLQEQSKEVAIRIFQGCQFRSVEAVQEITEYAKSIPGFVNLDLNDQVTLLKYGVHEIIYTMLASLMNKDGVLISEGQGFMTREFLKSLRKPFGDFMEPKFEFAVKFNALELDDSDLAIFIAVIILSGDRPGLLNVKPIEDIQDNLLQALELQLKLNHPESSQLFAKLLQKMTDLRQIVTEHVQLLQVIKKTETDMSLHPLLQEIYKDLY
# Nuclear receptor subfamily 1 group I member 2 (Homo sapiens), sequence (O75469 whole entry, looked up, the tested form may be a part): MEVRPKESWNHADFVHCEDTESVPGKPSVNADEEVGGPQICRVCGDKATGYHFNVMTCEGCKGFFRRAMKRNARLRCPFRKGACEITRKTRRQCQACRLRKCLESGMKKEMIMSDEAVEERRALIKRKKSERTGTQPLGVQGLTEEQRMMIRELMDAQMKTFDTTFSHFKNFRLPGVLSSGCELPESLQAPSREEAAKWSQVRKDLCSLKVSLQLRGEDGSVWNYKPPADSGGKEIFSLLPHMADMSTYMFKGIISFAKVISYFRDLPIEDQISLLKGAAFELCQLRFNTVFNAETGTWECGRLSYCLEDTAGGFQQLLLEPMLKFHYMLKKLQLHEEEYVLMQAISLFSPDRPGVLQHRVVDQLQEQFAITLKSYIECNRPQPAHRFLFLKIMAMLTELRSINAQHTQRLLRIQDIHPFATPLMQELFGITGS
# Retinoic acid receptor alpha (Homo sapiens), sequence (P10276 whole entry, looked up, the tested form may be a part): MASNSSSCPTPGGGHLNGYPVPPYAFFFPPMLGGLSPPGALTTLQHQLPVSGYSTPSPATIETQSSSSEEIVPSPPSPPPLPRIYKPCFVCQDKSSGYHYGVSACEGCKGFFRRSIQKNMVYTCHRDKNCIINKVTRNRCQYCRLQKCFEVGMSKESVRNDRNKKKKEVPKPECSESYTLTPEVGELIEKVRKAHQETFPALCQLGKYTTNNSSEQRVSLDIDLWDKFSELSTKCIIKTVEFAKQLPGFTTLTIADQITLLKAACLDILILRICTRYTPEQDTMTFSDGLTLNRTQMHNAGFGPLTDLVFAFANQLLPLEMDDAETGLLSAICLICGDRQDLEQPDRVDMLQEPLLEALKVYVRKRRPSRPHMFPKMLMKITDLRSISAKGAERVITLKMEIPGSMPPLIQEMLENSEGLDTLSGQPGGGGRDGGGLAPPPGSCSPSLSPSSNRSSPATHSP
# Retinoic acid receptor RXR-alpha (Homo sapiens), sequence (P19793 whole entry, looked up, the tested form may be a part): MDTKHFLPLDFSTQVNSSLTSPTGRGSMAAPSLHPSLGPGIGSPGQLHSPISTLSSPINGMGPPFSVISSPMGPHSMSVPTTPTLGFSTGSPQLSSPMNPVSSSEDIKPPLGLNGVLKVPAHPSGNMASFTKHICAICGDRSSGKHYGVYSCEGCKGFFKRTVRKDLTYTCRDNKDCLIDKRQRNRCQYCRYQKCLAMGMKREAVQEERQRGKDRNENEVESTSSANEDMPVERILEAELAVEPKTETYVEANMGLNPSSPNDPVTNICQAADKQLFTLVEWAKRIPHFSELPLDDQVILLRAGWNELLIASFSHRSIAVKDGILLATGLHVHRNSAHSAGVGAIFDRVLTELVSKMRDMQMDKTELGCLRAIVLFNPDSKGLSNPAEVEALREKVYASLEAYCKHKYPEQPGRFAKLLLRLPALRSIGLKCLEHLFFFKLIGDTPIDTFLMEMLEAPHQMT
# human Vitamin D Receptor (VDR), VDR (gene 7421), sequence (P11473 whole entry, looked up, the tested form may be a part): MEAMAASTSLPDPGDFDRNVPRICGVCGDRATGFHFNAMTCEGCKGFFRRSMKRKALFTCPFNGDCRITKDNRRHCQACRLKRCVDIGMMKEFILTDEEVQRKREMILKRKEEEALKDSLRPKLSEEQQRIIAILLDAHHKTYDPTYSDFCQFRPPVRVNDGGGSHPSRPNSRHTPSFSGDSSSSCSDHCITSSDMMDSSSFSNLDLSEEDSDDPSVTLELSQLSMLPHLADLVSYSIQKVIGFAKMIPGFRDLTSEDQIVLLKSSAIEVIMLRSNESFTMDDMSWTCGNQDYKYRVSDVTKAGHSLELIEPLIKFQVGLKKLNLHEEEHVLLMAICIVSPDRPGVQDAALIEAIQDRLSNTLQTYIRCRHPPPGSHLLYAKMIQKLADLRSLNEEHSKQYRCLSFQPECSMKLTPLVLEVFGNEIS
# human Retinoic Acid Receptor gamma (RARg), RARG (gene 5916), sequence (P13631 whole entry, looked up, the tested form may be a part): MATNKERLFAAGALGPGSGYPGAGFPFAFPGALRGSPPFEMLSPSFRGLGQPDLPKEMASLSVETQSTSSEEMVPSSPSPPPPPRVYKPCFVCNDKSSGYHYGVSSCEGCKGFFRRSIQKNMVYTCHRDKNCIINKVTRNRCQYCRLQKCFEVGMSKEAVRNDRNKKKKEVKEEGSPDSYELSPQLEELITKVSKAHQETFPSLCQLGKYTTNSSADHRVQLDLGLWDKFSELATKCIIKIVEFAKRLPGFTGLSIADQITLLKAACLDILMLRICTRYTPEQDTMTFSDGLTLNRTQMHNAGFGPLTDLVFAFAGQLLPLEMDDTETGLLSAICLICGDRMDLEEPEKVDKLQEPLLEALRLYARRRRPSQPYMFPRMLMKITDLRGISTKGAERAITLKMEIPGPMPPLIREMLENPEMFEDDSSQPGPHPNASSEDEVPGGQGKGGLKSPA
# human RAR-related Orphan Receptor gamma (RORg), RORC (gene 6097), sequence (P51449 whole entry, looked up, the tested form may be a part): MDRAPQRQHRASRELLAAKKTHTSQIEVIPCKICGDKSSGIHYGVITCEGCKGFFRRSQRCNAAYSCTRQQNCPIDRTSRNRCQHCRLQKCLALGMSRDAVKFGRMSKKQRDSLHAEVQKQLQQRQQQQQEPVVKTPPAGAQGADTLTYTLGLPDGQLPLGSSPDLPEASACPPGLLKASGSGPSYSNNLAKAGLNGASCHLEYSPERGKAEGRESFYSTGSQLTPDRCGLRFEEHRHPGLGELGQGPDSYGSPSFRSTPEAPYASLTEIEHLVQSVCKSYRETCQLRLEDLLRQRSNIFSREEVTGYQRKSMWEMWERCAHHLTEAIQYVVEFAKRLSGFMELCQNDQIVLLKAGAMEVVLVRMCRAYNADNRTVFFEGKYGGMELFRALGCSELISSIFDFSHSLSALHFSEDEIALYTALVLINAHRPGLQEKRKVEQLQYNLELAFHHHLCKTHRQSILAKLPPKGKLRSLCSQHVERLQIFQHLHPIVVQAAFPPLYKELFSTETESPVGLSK
smiles,measurement,setting,value
C#C[C@]1(O)CC[C@H]2[C@@H]3CCC4=CC(=O)CC[C@@H]4[C@H]3CC[C@@]21C,outcome,[1],inactive
same,outcome,[2],inactive
same,outcome,[3],inactive
same,AC50,[4],26.6 µM (active)
same,outcome,[4],inactive
same,outcome,[5],inactive
same,outcome,[6],inactive
same,outcome,[7],inactive
same,outcome,[8],inactive
same,AC50,[9],11.5 µM (active)
same,outcome,[10],inactive
same,AC50,[11],6.01 µM (active)
same,AC50,[12],7.59 µM (active)
same,AC50,[13],5.01 µM (active)
same,outcome,[14],inactive
OCCC(F)(F)C(F)(F)C(F)(F)C(F)(F)C(F)(F)C(F)(F)C(F)(F)C(F)(F)F,outcome,[1],inactive
same,AC50,[2],40.5 µM (active) and 15.1 µM (active)
same,outcome,[2],inactive
same,outcome,[4],inactive
same,outcome,[15],inactive
same,outcome,[16],inactive
same,outcome,[6],inactive
same,outcome,[7],inactive
same,outcome,[8],inactive
same,AC50,[9],30 µM (active)
same,outcome,[9],inactive
same,AC50,[10],18.2 µM (active) and 18.6 µM (active)
same,outcome,[10],inactive
same,AC50,[11],42.5 µM (active) and 24.3 µM (active)
same,outcome,[11],inactive
same,AC50,[12],20 µM (active) and 27.8 µM (active) and 30 µM (active)
same,AC50,[13],48.2 µM (active)
same,outcome,[13],inactive
same,AC50,[14],48.6 µM (active)
same,outcome,[14],inactive
same,AC50,[17],100 µM (active)
same,outcome,[17],inactive
CC(=O)CC(C)(C)O,outcome,[1],inactive
same,outcome,[2],inactive
same,outcome,[3],inactive
same,outcome,[18],inactive
same,outcome,[4],inactive
same,outcome,[5],inactive
same,outcome,[16],inactive
same,outcome,[6],inactive
same,outcome,[7],inactive
same,outcome,[8],inactive
same,outcome,[9],inactive
same,outcome,[10],inactive
same,outcome,[11],inactive
same,outcome,[12],inactive
same,outcome,[13],inactive
same,outcome,[14],inactive
same,outcome,[17],inactive
CC(C)(C)c1cccc(C(C)(C)C)c1O,outcome,[1],inactive
same,outcome,[2],inactive
same,outcome,[3],inactive
same,AC50,[19],36.4 µM (active)
same,outcome,[18],inactive
same,AC50,[4],60.2 µM (active)
same,outcome,[5],inactive
same,outcome,[15],inactive
same,AC50,[6],68.8 µM (active)
same,AC50,[7],33.5 µM (active)
same,outcome,[8],inactive
same,outcome,[9],inactive
same,outcome,[10],inactive
same,outcome,[11],inactive
same,outcome,[20],inactive
same,outcome,[13],inactive
same,outcome,[14],inactive
CCCOc1sc(C(=O)N2CCC(c3cc(CN)ccc3F)CC2)c(C)c1Br,outcome,[1],inactive
same,AC50,[2],10.6 µM (active)
same,AC50,[18],6.67 µM (active)
same,outcome,[4],inactive
same,outcome,[5],inactive
same,outcome,[15],inactive
same,outcome,[16],inactive
same,outcome,[6],inactive
same,outcome,[7],inactive
same,AC50,[9],11.1 µM (active)
same,AC50,[10],5.86 µM (active)
same,AC50,[11],7.57 µM (active)
same,AC50,[13],8.8 µM (active)
same,AC50,[14],11.1 µM (active)
same,outcome,[17],inactive
CCCCC(CC)COC(=O)CCCCC(=O)OCc1ccccc1 (stereo not drawn),outcome,[1],inactive
same,outcome,[2],inactive
same,outcome,[18],inactive
same,AC50,[4],17.8 µM (active)
same,outcome,[5],inactive
same,outcome,[15],inactive
same,outcome,[16],inactive
same,AC50,[7],80.6 µM (active)
same,outcome,[8],inactive
same,outcome,[9],inactive
same,outcome,[10],inactive
same,outcome,[11],inactive
same,outcome,[12],inactive
same,outcome,[13],inactive
same,outcome,[14],inactive
same,outcome,[17],inactive
CC1=C(/C=C/C(C)=C/C=C/C(C)=C/C(=O)O)C(C)(C)CCC1,AC50,[1],56 µM (active)
same,outcome,[1],inactive
same,outcome,[2],inactive
same,AC50,[19],32.8 µM (active)
same,AC50,[18],29.6 µM (active) and 10.1 µM (active)
same,AC50,[4],19.8 µM (active)
same,outcome,[4],inactive
same,outcome,[5],inactive
same,outcome,[8],inactive
same,AC50,[9],20 µM (active)
same,outcome,[10],inactive
same,outcome,[11],inactive
same,AC50,[12],19.6 µM (active)
same,outcome,[13],inactive
same,outcome,[14],inactive
same,outcome,[17],inactive
